Sampled rows, rich in hits. Any-hit rate of the full collection: about 2.7%.
ATXN viability: viability counter-screen for ATXN expression inhibitors. S2 cells (HEK-293 line with an ATXN2-luciferase reporter) viability, CellTiter-Fluor protease fluorescence, 24 h. Potency, µM (doses to about 56.7 µM), actives largely listed as cytotoxic. actives 0.49% (n = 400,000). AID 651635; also: nearly all actives have a fitted effect of over 40% in size
TGFb inhibitor: inhibitors of TGF-b signaling; HepG2 CAGA-GFP TGF-b/SMAD3 reporter, GFP fluorescence, 18 h; TGF-beta stimulated, 500 pg/mL final; Potency, µM (top dose mostly 46.1 µM), for inactives: at the top dose activity, negative = inhibition, hits mostly inhibitors; actives 1.2% (n = 410,000); AID 588855; also: % is scaled to controls: 0 for no effect and ±100 for the full control effect; nearly all actives have a fitted effect of over 65% in size
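Read-out: total well GFP (ex488/em500-530) summed from mean per-cell fluorescence. Cells: HEPG2 CAGA-GFP, 1% FBS DMEM, 18 h at 37 degrees C with 500 pg/mL final TGF-beta. Unstimulated wells served as the full-inhibition control; stimulated DMSO wells = 0%.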
ALOX12 inh: blocks human arachidonate 12S-lipoxygenase | purified 12hLO, xylenol orange hydroperoxide absorbance | Potency, µM (top dose mostly 108 µM), for the others: top-dose activity change, negative = inhibition, most hits filed as inhibitors | actives 1.1% (n = 580,000) | AID 1671190; also: % is scaled to controls: 0 for no effect and ±100 for the full control effect
Target sequence (P18054 whole entry, looked up): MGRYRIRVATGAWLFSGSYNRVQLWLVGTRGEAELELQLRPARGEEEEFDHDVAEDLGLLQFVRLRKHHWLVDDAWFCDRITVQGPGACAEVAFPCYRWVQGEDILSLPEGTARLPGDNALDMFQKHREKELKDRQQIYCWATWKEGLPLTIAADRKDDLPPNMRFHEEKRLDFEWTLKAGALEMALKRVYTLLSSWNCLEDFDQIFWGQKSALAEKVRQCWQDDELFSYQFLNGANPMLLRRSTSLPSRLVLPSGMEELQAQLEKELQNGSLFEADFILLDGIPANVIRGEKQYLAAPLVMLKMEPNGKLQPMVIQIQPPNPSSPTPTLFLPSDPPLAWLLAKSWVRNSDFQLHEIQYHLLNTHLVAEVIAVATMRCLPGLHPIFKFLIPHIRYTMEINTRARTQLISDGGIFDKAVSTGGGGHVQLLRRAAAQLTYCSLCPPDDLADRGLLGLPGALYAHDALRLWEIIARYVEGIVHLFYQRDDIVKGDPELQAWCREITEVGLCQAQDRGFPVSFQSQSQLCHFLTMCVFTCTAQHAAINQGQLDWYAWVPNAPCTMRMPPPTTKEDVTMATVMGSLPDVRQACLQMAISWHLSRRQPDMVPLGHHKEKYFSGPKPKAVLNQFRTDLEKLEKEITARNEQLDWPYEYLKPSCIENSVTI
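Purified human 12hLO at 150 nM in 25 mM Hepes, 0.01% Triton X-100, pH 7.0, preincubated 15 min at room temperature with compound. Reaction started with 40 uM arachidonic acid, 30 min at room temperature. Hydroperoxide measured by Fe-xylenol orange, 573/405 nm absorbance ratio.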
HepG2 tox: kills HepG2 cells in TGF-b inhibitor counter-screen | HepG2 CAGA-GFP viability, ATP luminescence, 18 h | Potency, µM (series often up to 46.1 µM), inactives show at the highest dose activity change, negative = cytotoxicity, usual class: cytotoxic | actives 0.76% (n = 410,000)
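CellTiter-Glo luminescence gave cytotoxicity after 18 hours at 37 degrees C. The cells were HepG2 CAGA-GFP in 1% FBS DMEM, stimulated with 500 pg/mL TGF-beta after compound addition. %Activity was normalised to no-cell wells (complete cell-killing) and DMSO (no toxicity), and curves were fitted and classified.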
ATXN2 expr inh: reduces ATXN2 reporter expression in HEK-293 cells; HEK-293 ATXN2-luciferase reporter, luminescence, 24 h; Potency, µM (top dose mostly 57 µM), without a hit: top-dose activity change, negative = inhibition, hits mostly inhibitors; actives 0.72% (n = 360,000); AID 1745845; also: % is scaled to controls: 0 for no effect and ±100 for the full control effect; nearly all actives have a fitted effect of over 55% in size
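ATXN2-luciferase reporter cells (luciferase flanked by upstream and downstream ATXN2 gene portions) were treated 24 h at 37 °C with compounds at up to 57 uM. SteadyGlo luminescence gave expression; GF-AFC fluorescence gave viability.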
Starred values were filed as active, the others as inactive; i = inactive; ? = inconclusive; / = not tested or not shown; [ ] = another dose, or the depositor's remark. Calls follow the shape of the dose curve; as a rule, active = well fitted curve in the direction sought with a large enough effect; inconclusive = small, poorly fitted or top-dose-only effect, or another doubt; inactive = no such curve, though single readings can be large; an effect the other way counts as inactive or inconclusive. Potency is read from the fitted curve at half-maximal effect.

SMILES	ATXN viability	TGFb inhibitor	ALOX12 inh	HepG2 tox	ATXN2 expr inh
CC(C)(C)c1ccc(C(=O)Nc2ccc(NC(=O)c3ccc(C#N)cc3F)cc2)cc1	/	/	-1.4%	/	/
CCC(CC)C(=O)N(C)c1c(C)nc2c(OCc3cc(Cl)cc(Cl)c3)cccn12	i	12.6µM*	-9.1%	-92.8%	-25.1%
Cc1c(Cl)sn(-c2ccc(Cl)cc2)c1=O	29.9µM*	?	4.47µM*	-139.7%	8.91µM*
COc1cc(OC)c2c(C)c(CC(=O)Nc3ccc(Cn4cncn4)cc3)c(=O)oc2c1	/	/	31.2%	/	/
Nc1nc(Nc2ccccc2)nc(NCc2ccco2)c1[N+](=O)[O-]	?	-0.7%	?	-11.0%	-22.8%
CNC(=S)Nc1ccc(C23CC4CC(CC(C4)C2)C3)cc1	i	?	44.7µM*	-12.7%	-33.9%
COc1ccc(-c2[nH]c(-c3ccccc3)nc2SCC(=O)Nc2ccc3c(c2)OCCO3)cc1	?	-21.9%	-19.2%	-5.0%	?
CN1CCN(c2nc(-c3ccc(Cl)s3)cs2)CC1	i	0.0%	8.91µM*	-73.2%	13.4%
Cc1cc(C)c(CC(=O)O)c(C)c1	/	/	1.58µM*	/	/
Cc1ccc(S(=O)(=O)Nc2ccc(N=Nc3ccc(O)cc3)cc2)cc1	i	?	?	6.9%	/
COc1cc(OC)c2cc(C(=O)N/N=C/c3cccc(OC)c3O)[nH]c2c1	?	?	-1.5%	-21.7%	3.16µM*
O=C(O)c1ccccc1-c1cc2ccccc2oc1=O	/	/	17.1%	/	/
C=CCC1(O)CC(C)N(C)CC1C (configuration not stated)	/	/	31.2%	/	/
CC(C)N1CCN(Cc2ccc(-c3ccccc3)cc2)CC1CCO (configuration not stated)	i	-0.3%	-22.0%	-19.6%	-23.8%
CN=c1scc(-c2ccccc2F)n1/N=C/c1ccc[nH]1	?	-13.1%	-21.6%	-23.8%	3.16µM*
O=C(Nc1ccccc1F)c1ccc(Cn2nc(N3CCN(c4ccccc4)CC3)ccc2=O)o1	?	?	44.7µM*	-24.6%	?
Cc1nn2c(c1-c1ccccc1-c1ccccc1)N(CCC(C)C)CCC2	/	/	39.8µM*	/	/
c1ccc(Oc2ncnc3scc(-c4ccccc4)c23)cc1	/	/	6.3%	/	/
CNC(=O)[C@@H]1CN(Cc2cccc(OC(F)(F)F)c2)C[C@H]1CO	/	/	18.3%	/	/
C=CC(=O)Nc1cccc(CN2C(=O)N(c3cc(OC)cc(OC)c3)Cc3cnc(NCCCCN(CC)CC)nc32)c1	20µM*	-6.9%	/	-71.3%	-20.1%
Cc1cccnc1C(c1ccc(F)cc1)N(C)C(=O)C1CCN(CCCOc2ccc(F)cc2)CC1 (configuration not stated)	?	-10.7%	-40.0%	-32.8%	-23.4%
Cc1ccc(-n2cc(CNCCCn3ccnc3C)c(-c3ccc(F)cc3)n2)cc1	?	?	-9.4%	12.6µM*	-21.9%
CCOc1ccc(/C=N/NC(=O)C(=O)N2CCCCCC2)c2ccccc12	?	7.94µM*	3.7%	-56.2%	?
Cc1ccc(F)cc1NC(=O)CCNC(=O)c1ccc([N+](=O)[O-])cc1	i	-2.7%	12.0%	6.6%	-0.6%
CC(C)(C)C(=O)NC(=S)Nc1cc(C(F)(F)F)ccc1N1CCOCC1	i	?	35.5µM*	-1.2%	-7.1%
SMILES	ATXN viability	TGFb inhibitor	ALOX12 inh	HepG2 tox	ATXN2 expr inh
CCCN(CCC)c1ccc(/C=C/c2sc3ccccc3[n+]2CCCCI)cc1	/	6.31µM*	/	14.1µM*	/
COc1ccc(OC)c(/C=N/Nc2nncn2/N=C/c2cc(OC)ccc2OC)c1	?	-18.1%	12.9%	-8.3%	-5.8%
COc1cccc(-c2csc(CN3CCCC(C)(NC(C)=O)C3)c2)c1 (configuration not stated)	/	/	4.2%[176 µM]	/	/
N#CC1(NC(=O)CSc2c(Cl)cccc2Cl)CCCCC1	/	/	14.1µM*	/	/
CC(=O)Nc1ccc(/C(C)=N/NC(N)=S)cc1	/	/	28.2µM*	/	/
Cc1ccc(C)c(N/N=C2\CCCNC2=O)c1	i	-0.3%	8.91µM*	-36.5%	18.6%
CC1(C)C(c2ccc(Cl)cc2)=[N+]([O-])C(C)(C)N1O	/	/	-5.3%	/	/
CCc1ccc(Nc2cc(C)nc3nc(Cc4ccc(Cl)cc4)nn23)cc1	?	12.6µM*	-11.1%	-76.7%	?
Cc1noc(C)c1CN1CCN(C(=O)c2cn(C)nc2-c2ccc3c(c2)OCCCO3)CC1	/	/	19.0%	/	/
S=C(NCCC(c1ccccc1)c1ccccc1)Nc1ccccc1Cl	i	?	?	-48.2%	-5.9%
Cc1ccc(SCCNC(=S)Nc2ccc(F)cc2)cc1	/	/	50.1µM*	/	/
Cc1c(C(=O)O)cccc1-c1ccc(/C=N/Nc2ccc(Br)cc2)o1	i	49.6%	44.7µM*	8.9%	19.2%
COc1cc(/C=C(/C#N)C(=O)Nc2cccc3ncccc23)ccc1OCC(C)C	/	/	-11.2%	/	/
O=S(=O)(Nc1cccc(C(F)(F)F)c1)c1ccc(-c2cnc(C3CC3)o2)cc1	?	?	?	12.6µM*	?
CC(C)c1ccc(SC(C(=O)O)c2ccccc2)cc1 (configuration not stated)	/	/	-26.6%	/	/
Cc1ccc(-c2cnc(CCC(=O)NCc3ccc(OCC(F)(F)F)cc3)o2)cc1	/	/	2.7%	/	/
CC1CCN(c2ccc(NC(=O)C(Cc3ccccc3)NC(=O)c3cccs3)cc2)CC1 (configuration not stated)	/	/	-9.6%	/	/
OC[C@@H]1[C@@H](c2ccccc2)C(c2ccc(F)cc2)=NN1c1ccccc1	/	10µM*	/	-49.1%	-10.0%
COc1cc(C2CC(=O)c3c([nH]c(C(=O)OC4CCCC4)c3C)C2)cc(OC)c1OC (configuration not stated)	31.6µM*	?	-16.9%	-20.4%	-20.8%
C[C@@H]1CN([C@H](C)CO)C(=O)c2cc(NC(=O)Nc3ccc(F)cc3)ccc2O[C@@H](C)CCCCO[C@H]1CN(C)Cc1ccc(C(=O)O)cc1	i	-1.2%	-7.0%	-0.4%	9.6%
Nc1nnc(CC(=O)N/N=C/c2cc([N+](=O)[O-])cc(Br)c2O)s1	i	6.7%	15.8µM*	9.5%	-10.0%
CCSc1oc(-c2ccc(C)cc2)nc1S(=O)(=O)c1ccccc1	/	/	31.6µM*	/	/
Brc1cccc(/C=N/Nc2cccc3cccnc23)c1	/	/	-17.3%	/	/
Cc1ccc(C(=O)NC(C)(C)C)cc1I	/	/	-25.4%	/	/
CC1CCCCN1S(=O)(=O)c1ccc2nc(N3CCCCCC3)ccc2c1 (configuration not stated)	/	/	12.6µM*	/	/
COc1cc(-c2cc3nc(NCc4cccc(Cl)c4)ccn3n2)cc(OC)c1OC	?	?	0.5%	-55.7%	12.6µM*
O=C(Nc1ccc2[nH]c(=O)[nH]c2c1)c1nn(-c2ccc(F)cc2)c2c1CCCC2	/	/	-3.6%	/	/
